Measured values reported in PubChem BioAssay AID445 (National Center for Advancing Translational Sciences (NCATS), 2006).
Out of some 110,000 compounds screened, about 40 (0.04%) were called active. Another 22% or so got no clear call; they are omitted. Shown is part of a subset that was picked to be rich in actives. Values without a mark were called inactive. Calls come from the whole dose curve; as a rule, active = well fitted curve in the direction sought with a large enough effect in the signal ratio (not every such curve was filed as active); inconclusive = small, poorly fitted or top-dose-only effect, or a change in a side signal; inactive = flat fitted curve, though single readings scatter; the % refers to the signal ratio.

Assay: IkB Signaling;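 note: 0% = basal untreated cells and 100% = reference inhibitor full response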
Details: ABC-DLBCL IkBa-CBG/CBR dual luciferase ratio, 4 h; series mostly up to 57.1 µM; IkBa stabilization activation: at the top concentration
Source text: NIH Molecular Libraries Screening Centers Network [MLSCN]
NIH Chemical Genomics Center [NCGC]
Nuclear factor kappa-B (NF-kappa-B) plays an important role in normal B cell development and survival. Diffuse large B cell lymphoma (DLBCL) is the most commonly observed type of non-Hodgkin's lymphoma. Gene expression analysis has identified an activated B cell-like subtype of DLBCL (ABC-DLBCL) which expresses known NF-kappa-B target genes. […] However, targets upstream of IKK have been largely unexplored and so nodes upstream of IKK in the NF-kappa-B pathway remain untested due to the lack of chemical probes.
A cell-sensor assay for I-kappa-B-alpha stabilization was developed with NIH investigator Dr. R. Eric Davis in Dr. Louis M. Staudt's laboratory. The assay uses green (CBG68) and red (CBR) emitting beetle luciferases [Chroma-Glo(TM) developed by Promega Corp.] where the green luciferase is fused to I-kappa-B-alpha and the red luciferase is present in its native state. Both luciferase genes are stably present in the OCI-Ly3 human ABC DLBCL cell line, but their expression is under the control of tetracycline-inducible promoters. Following the addition of doxycycline to induce expression of the luciferases, the green luminescence in control cultures rises only slowly because the CBG fusion partner I-kappa-B-alpha is targeted by IKK activity for rapid degradation. In contrast, green luminescence rises rapidly in the presence of proteasome inhibitors or IKK inhibitors. The rise in red luminescence of CBR is not affected by proteasome or IKK inhibitors, and serves as normalization for cell number and nonspecific effects. Compounds were screened as a concentration-titration series that ranged from 57 uM to 0.7 nM.
NCGC Assay Protocol Summary:
Cells were seeded in 1536-well plates at 5000 cells/3ul in IMDM medium containing 0.5% FBS, w/o phenol red, L-glutamine, 25 mM HEPES, 3 mg/ml sodium bicarbonate. After centrifugation for 1 min. at 1000 rpm, 23 nl of compounds or DMSO were delivered to each well using a pin tool. Then 1ul 80ng/ml doxycycline was dispensed into white solid 1536-well plates and the plates were incubated at 37C/5% C02 in a cell incubator for 4 hrs. Then 4 ul Chroma-Glo luminescent substrate mix (Promega) was added to each well. The plate was incubated at R.T. for 10-15 min. The plates were measured on a ViewLux plate reader for green luminescence (540/20 nm filter) and red luminescence (618/8 nm filter). The green and red luminescent signals were corrected for red and green luminescence filter overlap using previously determined filter calibration constants (determined using the procedure outlined in the Promega Technical Manual). The %Activity was determined from the ratio of corrected green/red luminescent values. Green luminescent and ratio %Activity was determined by normalizing to the difference in signal between basal cells (0% Activity) and cells incubated with 10 uM of the proteasome inhibitor MG-132 (100% Activity). Red luminescent %Activity was normalized to the difference between red luminesence in basal cells (0%Activity) and zero luminescence (-100% Activity).
Concentration-response curves were fitted to the signals arising from the green luminescence (I-kappa-B-alpha-luciferase fusion; IkB-luc) and the red luminescence (unfused luciferase; luc) as well as the calculated ratio. The concentration-effect curves were then classified based on curve quality (r2), response magnitude and degree of measured activity. Compounds were then categorized based on their concentration-response curves for all three datasets (Ikb-luc, luc and ratio).
Keywords: IKK, I-kappa-B, IkB, IkBa, cytotoxicity, luminescence, MLSMR, MLSCN, NIH Roadmap, qHTS, NCGC

| Compound | IkBa stabilization activation |
| --- | --- |
| CCOc1ccccc1CNC(=O)c1cnc2c(-c3ccc(OCC)c(OCC)c3)c(C)nn2c1C | -1.18% |
| CCN1CCN(CCCNC(=O)c2cnn(-c3ccc(C)cc3C)c2C2CCN(C(=O)OC(C)(C)C)CC2)CC1 | 1.54% |
| CCc1nn(CC(=O)Nc2cc(C)cc(C)c2)c(=O)c2cc3sccc3n12 | -1.09% |
| COc1ccc(-c2nc3nc(C)cc(C)n3c2Nc2c(C)cccc2C)cc1 | 4.16% |
| Cc1ccc(S(=O)(=O)c2nnn3c2nc(N2CCN(c4ccccc4F)CC2)c2cc(Cl)ccc23)cc1C | -1.33% |
| COCC(C)NS(=O)(=O)c1ccc(N2CCCCS2(=O)=O)cc1 (configuration not stated) | -0.0651% |
| Cc1cccc(NC(=O)Cn2c(C(F)(F)F)nc3ccccc32)c1C | 2.61% |
| Cc1ccc2ncc(C(=O)Nc3ccc(OC(F)(F)F)cc3)c(=O)n2c1 | -2.93% |
| CCCN1CCN(CCCNC(=O)c2cnn(-c3ccc(C)cc3)c2-n2cccc2)CC1 | -2.29% |
| COc1ccc(-n2c(SC)nc3sc4c(c3c2=O)CCN(C(C)=O)C4)cc1 | 1.77% |
| COc1cc(OC)c(OC)cc1/C=C/c1nc2ccccc2c(=O)n1-c1ccc(Br)c(C)c1 | -1.32% |
| Cc1ccc(F)cc1S(=O)(=O)N1CCC(c2nc3ccccc3s2)CC1 | 1.9% |
| CCN(CC)CCNC(=O)CN1N=C(c2ccc(OC)cc2)CCC1=O | -1.9% |
| CCCNC(=O)C(CC)n1nc(CC)n2c(cc3oc(C)cc32)c1=O (configuration not stated) | -2.46% |
| O=C(NC1CC(=O)N(c2ccc(F)cc2)C1)c1cccs1 (configuration not stated) | 0.355% |
| CCc1ccc(NC(=O)CN2C(=O)CCSc3ccc(S(=O)(=O)N4CCCC4)cc32)cc1 | 1.01% |
| COc1ccc(-c2nn3c(-c4ccc(OC)cc4)nnc3c3ccccc23)cc1 | -0.528% |
| Cc1ccccc1-c1nc(CS(=O)(=O)CC(=O)NC(C)c2ccccc2)c(C)o1 (configuration not stated) | -1.28% |
| Cc1ccc(C)c(CN2C(=O)c3ccccc3S(=O)c3ccc(C(=O)N4CCOCC4)cc32)c1 (configuration not stated) | 0.246% |
| CCOc1ccccc1C(=O)NC1(C(F)(F)F)C(=O)Nc2c1c(=O)[nH]c(=O)n2-c1ccc(F)cc1 (configuration not stated) | -1.66% |
| CCc1nc2onc(C)c2c(=O)n1CC(=O)O | 2.07% |
| Cc1cc(C)n(-c2ccc(Cl)c(C(=O)O)n2)n1 | 1.24% |
| COc1ccccc1NC(=O)CN1C(=O)c2ccccc2Sc2ccc(C(=O)N3CCCC3)cc21 | 12.1% |
| O=C(Nc1ccc(-c2nc3cc(NC(=O)c4ccccc4Cl)ccc3o2)cc1)c1ccccc1Cl | 4.54% |
| Cn1c(=O)c2c(ncn2CC(=O)Nc2cccc(C(F)(F)F)c2)n(C)c1=O | 6.05% |
| Cc1ccc(-c2nn(CCC(=O)Nc3ccc(OC(F)(F)F)cc3)c(=O)c3ccccc23)cc1 | -1.64% |

| Compound | IkBa stabilization activation |
| --- | --- |
| CCOc1ccc(N(CC)C(=O)c2noc3c2COc2ccc(C)cc2-3)cc1 | -0.625% |
| Cc1cccc(NC(=O)CSc2nc3c([nH]c4ccccc43)c(=O)n2-c2cc(C)cc(C)c2)c1 | -1.03% |
| CCOc1ccc(NC(=O)Cn2c(C)ccc(C#N)c2=O)cc1 | -1.37% |
| CCCOc1ccc(CNC(=O)C2CCN(c3nn4c(=O)cc(C)nc4s3)CC2)cc1 | -0.122% |
| Cc1cccc(Cn2c(=O)n(CCC(=O)NCCc3ccc(Cl)cc3)c(=O)c3sccc32)c1 | 0.608% |
| CCN(CC)c1ccc(NC(=O)Cn2nc3c(cc2=O)CCCC3)c(C)c1 | 2.3% |
| COc1cc(NC(=O)NCC2CCN(Cc3ccc(C)cc3)CC2)cc(OC)c1OC | 2.66% |
| COc1ccc(CNc2nc(-c3ccc(Cl)cc3)cc(C(F)(F)F)n2)cc1 | -1.22% |
| CC(=O)c1ccc(NC(=O)COc2ccccc2-c2nc(-c3ccccc3)no2)cc1 | -2.41% |
| COc1ccc(C)cc1-n1c(-c2ccc(C)cc2)cc2c1CC(C)(C)CC2=O | 1.22% |
| Cc1ccc(N(C)C(=O)C2CCN(S(=O)(=O)c3ccc4c(c3)CCCN4C(=O)C3CCC3)CC2)cc1 | 2.75% |
| COc1ccc(NS(=O)(=O)c2cc3c(cc2C)N(C(C)=O)CCO3)cc1 | 12.8% |
| COc1ccc(-c2nn(CC(=O)NC3CCCC3)c3c2cnc2ccc(F)cc23)cc1 | -3.12% |
| CCOC(=O)c1ccc(-c2ccc(/C=C(\C#N)C(=O)Nc3ccc(C)cc3)o2)cc1 | -0.769% |
| COc1cc(NC(=O)Cn2nc(-c3ccc(C)c(C)c3)ccc2=O)cc(OC)c1 | -1.19% |
| Cc1csc2nc(COC(=O)c3ccccc3NC(=O)c3ccccc3Cl)cc(=O)n12 | 2.09% |
| CCOc1ccc(N2CC(C)Cn3c2nc2c3c(=O)n(Cc3c(F)cccc3Cl)c(=O)n2C)cc1 (configuration not stated) | -0.396% |
| CC(C)OCCCn1c(SCC(=O)c2ccccc2)nc2c(sc3ccccc32)c1=O | -0.853% |
| CCOc1ccc2nc(N3CCCC(C(=O)Nc4cc(C)ccc4C)C3)sc2c1 (configuration not stated) | -0.374% |
| CCOc1cccc2sc(N3CCN(C(=O)C4CC4)CC3)nc12 | -4.76% |
| NC(=O)C1CCN(C(=O)c2cccc(NC(=O)c3nsc4ccccc34)c2)CC1 | -1.38% |
| CCOc1ccc(-c2cc3nc(C4CCN(C(=O)OC(C)(C)C)CC4)c(C(=O)Nc4ccc(C(=O)OC)cc4)cn3n2)cc1 | -0.305% |
| Cc1cc(C)cc(NS(=O)(=O)c2ccc3[nH]cc(C(=O)N4CCCCC4)c(=O)c3c2)c1 | 2.33% |
| CCS(=O)(=O)c1nc(S(=O)(=O)c2ccc(C)cc2)c(NCc2ccc(Cl)cc2)s1 | 0.738% |
| CCOc1ccccc1NC(=O)Cn1c(=O)n(Cc2ccco2)c(=O)c2sc3ccccc3c21 | 4.55% |
| CCN(CC)C(=O)CSc1nc2cc3c(cc2c(=O)n1CCCC(=O)NCc1ccc2c(c1)OCO2)OCO3 | -2.8% |
